Common to all, as to experiment: NCI-60 one-dose screen, 48 h (100 = growth as untreated, 0 = no growth, -100 = all killed)
Holding throughout (conditions): 10 µM

Test [1] has as its system NCI-H23 lung.
The subject of test [2] is NCI-H226 lung.
The subject of test [3] is HOP-62 NSCLC.
Test [4] has as its system NCI-H460 lung.
Test [5] deals with HOP-92 NSCLC.
Test [6] deals with NCI-H522 lung.
Test [7] has as its system A549/ATCC NSCLC.
Test [8] deals with 786-0 renal.
Test [9] concerns COLO 205 colon.

About 83,000 compounds went through this panel and 20% of them were active in at least one assay; those are over-represented in the sample as a whole.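 Step 1: grow cells in 96-well plates. Step 2: add test compound at a single concentration. Step 3: incubate 48 h. Step 4: record percent growth.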 Unmarked numbers belong to inactive results. Activity calls are given as the source filed them. The calls were made as follows: active = growth percent below 10; inactive = the rest.

As for `O=C1c2ccccc2C(=O)c2c1ccc(C(Br)Br)c2[N+](=O)[O-]`, the growth in test [1] is 4.98% (active); in [2] it was -1.88% (active); in test [3], 78.4%; in [4] it was 75.2%; in test [5], 38.8%; in test [6] it was 64.1%. In addition, the growth is 94.6% in test [7], 21.1% in test [8] and 69.6% in test [9].

Take `O=C(CN(C1CCCCC1)C1CCCCC1)Nc1ccc(S(=O)(=O)c2ccc(NC(=O)CN(C3CCCCC3)C3CCCCC3)cc2)cc1`: the growth in test [1] is -36.6% (active); in test [2], 0.397% (active); in [3] it was -21.4% (active); in test [4] it was -9.66% (active); in [5], -86.7% (active); in test [6], -74.4% (active). The growth was 2.61% (active) in test [7], -82.7% (active) in test [8] and -70.6% (active) in test [9].

For `CC(=O)OC/C=C(/C)C[P+](c1ccccc1)(c1ccccc1)c1ccccc1`, the growth in [1] is 80.1%; in test [2] it was 66%; in [3], 65.6%; in test [4], 40.3%; in [5] it was 64.3%; in test [6], 74.6%. The growth was 64.6% in test [7], 74.5% in [8] and 48.3% in test [9].

With `NC(CSC(c1ccccc1)(c1ccccc1)c1cccc2ccccc12)C(=O)O` (stereo unspecified), the growth was 94.2% in test [1]; 96.6% in [2]; 104% in test [3]; 98.8% in test [4]; 81.6% in [5]; 104% in test [6]. Besides, the growth in [7] was 92.7%; in [8], 98.2%; in test [9], 108%.

For the compound `N#Cc1c(N)nc(-c2cc(F)cc(C(F)(F)F)c2)nc1-c1ccccc1F`, the growth in test [1] is 51.9%; in test [2] it was 30.1%; in test [3] it was 21.9%; in test [4] it was 15.2%; in [5] it was 34.7%; in test [6], 68.3%. For the same compound, the growth was 41.7% in [7], 1.27% (active) in test [8] and 24.7% in test [9].

Regarding `CC[C@@H](C(=O)[C@H](C)[C@H](O)[C@@H](C)[C@H]1O[C@H]([C@@H](CC)C(=O)N(CC)CC)CC[C@H]1C)C1O[C@]2(C=C[C@@H](O)[C@]3(CC[C@@](C)([C@H]4CC[C@](O)(CC)[C@H](C)O4)O3)O2)[C@H](C)C[C@@H]1C` (stereo partly specified), the growth in [1] is 18.6%; in [2], 7.49% (active); in test [3], 16.7%; in test [4] it was 12.5%; in test [5], -26.2% (active); in [6], 5.16% (active). The results for the growth in test [7], in [8] and in test [9] were 20.9%, 33.5% and -20.2% (active), respectively.

As for `COc1cc(-c2nn(-c3cccc(NC(=O)NCCNS(=O)(=O)c4ccc(Cl)cc4)c3)cc2-c2ccncc2)ccc1Cl`, the growth was 12.4% in test [1]; 27.3% in test [2]; 32.9% in [3]; 1.86% (active) in test [4]; -3.88% (active) in [5]; 7.66% (active) in [6]. In addition, the growth in [7] is 13.3%; in [8] it was 6.74% (active); in [9], -64.2% (active).

In the case of `C/C=C/C1=CN2C(=O)c3cc(OC4OC(C)C(NC)C(C)(O)C4O)c(C)c(O)c3N=C[C@@H]2C1` (stereo partly specified), the growth in test [1] was -43.7% (active); in test [2], 3.31% (active); in test [3] it was -7% (active); in test [4], -13.8% (active); in test [5] it was -17.8% (active); in test [6], -28.5% (active). The growth in test [7] was 5.24% (active); in [8], -25% (active); in test [9] it was -49.2% (active).

`CCN1CCN(CCC(=O)Nc2cccc(-n3cc(-c4ccncc4)c(-c4ccc(Cl)c(OC)c4)n3)c2)CC1`: the growth in [1] was 32.2%; in test [2], 65%; in test [3] it was 37.7%; in test [4], 6.94% (active); in test [5] it was 6.07% (active); in test [6] it was -23.2% (active). The growth in [7] is 8.56% (active); in [8], -47.6% (active); in test [9] it was -69.3% (active).

As to `Oc1ccc(-c2[nH]c3ccccc3c2-c2nc3ccccc3o2)cc1`, the growth in test [1] is 77.8%; in test [2], 78.5%; in test [3], 67.9%; in [4], 86.6%; in [5], 67.8%; in test [6], 60.9%. Moreover, the growth in test [7] was 58%; in test [8], 75%; in test [9] it was 59.1%.

With `Oc1ccc(/C=N/N=C2c3ccccc3-c3ccccc32)c(O)c1`, the growth in [1] is 70.2%; in test [2], 60.5%; in test [3], 82.3%; in test [4], 83.2%; in [5], 79.5%; in test [6] it was 74.5%. In addition, the results for the growth in test [7], in test [8] and in [9] were 54.8%, 80.4% and 88%, respectively.

Take `CC[C@@H](C(=O)[C@H](C)[C@H](O)[C@@H](C)[C@H]1O[C@H]([C@@H](CC)C(=O)O)CC[C@H]1C)C1O[C@]2(C=C[C@@H](O)[C@]3(CC[C@@](C)([C@H]4CC[C@](O)(CC)[C@H](C)O4)O3)O2)[C@H](C)C[C@@H]1C` (stereo partly specified): the growth in test [1] is 13.4%; in [2], 21.4%; in test [3] it was 36.9%; in test [4], 11.4%; in test [5], 24%; in test [6], -4.35% (active). In addition, the growth in test [7] was 20.8%; in test [8], 27.1%; in [9], 8.73% (active).

As to `CCOC(=O)c1cc(C(=O)c2cc(OC)cc(OC)c2)n2nc(C)ccc12`, the growth in test [1] was 37.2%; in [2], 78.6%; in test [3], 48.4%; in test [4] it was 10.8%; in test [5] it was 13.9%; in test [6], -10.9% (active). Besides, the growth in test [7] is 26.9%; in test [8], 34.4%; in test [9], -11.5% (active).

As for `Cc1ccc(S(=O)(=O)N(C)CCCCCC(=O)O)cc1`, the growth is 99.1% in test [1]; 99.7% in [2]; 92.3% in test [3]; 107% in [4]; 110% in [5]; 90% in [6]. For the same compound, the growth in test [7] is 95%; in test [8], 95.3%; in [9] it was 107%.
